In test [1] the target is Tyrosine-protein kinase SYK (Homo sapiens) (UniProt P43405). Particulars: at 10 µM.
The target in test [2] is T1, Mitogen-activated protein kinase kinase kinase 7 (Homo sapiens) (UniProt O43318).
T1 sequence (whole entry): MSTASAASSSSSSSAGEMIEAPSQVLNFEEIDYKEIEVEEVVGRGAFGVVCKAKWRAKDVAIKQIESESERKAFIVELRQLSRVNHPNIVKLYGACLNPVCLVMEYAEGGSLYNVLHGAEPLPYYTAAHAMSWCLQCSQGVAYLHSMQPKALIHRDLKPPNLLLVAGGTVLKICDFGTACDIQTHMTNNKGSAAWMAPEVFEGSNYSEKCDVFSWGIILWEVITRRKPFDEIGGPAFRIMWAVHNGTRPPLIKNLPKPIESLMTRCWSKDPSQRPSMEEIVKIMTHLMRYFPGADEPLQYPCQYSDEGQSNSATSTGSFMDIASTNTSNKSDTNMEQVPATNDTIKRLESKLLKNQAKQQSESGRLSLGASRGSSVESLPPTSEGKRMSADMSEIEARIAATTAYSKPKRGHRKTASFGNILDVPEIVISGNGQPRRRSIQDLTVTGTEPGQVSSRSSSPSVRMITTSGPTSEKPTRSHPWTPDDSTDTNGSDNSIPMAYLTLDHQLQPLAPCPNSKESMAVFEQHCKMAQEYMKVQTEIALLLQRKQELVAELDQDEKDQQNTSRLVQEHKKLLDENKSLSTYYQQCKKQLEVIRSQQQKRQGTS
The note with it: at 1 µM.

In test [3] the target is T1, Mitogen-activated protein kinase kinase kinase 7 (Homo sapiens). Particulars: at 10 µM.
Test [4] addresses T2, Serine/threonine-protein kinase TAO1 (Homo sapiens) (UniProt Q7L7X3).
T2 sequence (whole entry): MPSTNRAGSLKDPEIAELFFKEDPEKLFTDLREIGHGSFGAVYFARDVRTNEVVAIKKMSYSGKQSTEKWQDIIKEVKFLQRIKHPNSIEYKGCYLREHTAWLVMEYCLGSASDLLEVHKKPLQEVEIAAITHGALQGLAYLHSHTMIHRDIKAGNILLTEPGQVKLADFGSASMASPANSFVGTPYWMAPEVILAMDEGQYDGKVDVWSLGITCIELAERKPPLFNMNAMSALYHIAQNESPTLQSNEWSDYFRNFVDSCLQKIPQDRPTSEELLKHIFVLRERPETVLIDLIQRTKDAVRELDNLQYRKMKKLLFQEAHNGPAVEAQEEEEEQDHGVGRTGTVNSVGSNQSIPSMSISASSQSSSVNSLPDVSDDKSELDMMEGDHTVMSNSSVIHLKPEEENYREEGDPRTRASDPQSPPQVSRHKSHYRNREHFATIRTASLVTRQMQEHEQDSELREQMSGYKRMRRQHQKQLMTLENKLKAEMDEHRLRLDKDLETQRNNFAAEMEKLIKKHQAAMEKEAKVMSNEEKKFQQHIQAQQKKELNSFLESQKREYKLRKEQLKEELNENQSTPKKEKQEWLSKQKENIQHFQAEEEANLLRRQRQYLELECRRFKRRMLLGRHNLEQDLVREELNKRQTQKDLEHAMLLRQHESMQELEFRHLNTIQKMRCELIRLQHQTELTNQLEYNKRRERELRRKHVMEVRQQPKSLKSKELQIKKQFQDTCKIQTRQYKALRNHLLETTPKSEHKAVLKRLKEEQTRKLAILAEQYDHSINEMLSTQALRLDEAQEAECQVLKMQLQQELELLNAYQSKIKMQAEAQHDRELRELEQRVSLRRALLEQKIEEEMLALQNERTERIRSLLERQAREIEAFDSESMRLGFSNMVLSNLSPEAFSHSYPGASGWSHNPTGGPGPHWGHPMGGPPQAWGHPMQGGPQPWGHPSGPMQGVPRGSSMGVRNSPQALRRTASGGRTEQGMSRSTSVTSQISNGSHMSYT
Particulars: at 1 µM.

Test [5] concerns the target T2, Serine/threonine-protein kinase TAO1 (Homo sapiens). The note with it: at 10 µM.
In test [6] the target is T3, Serine/threonine-protein kinase TAO2 (Homo sapiens) (UniProt Q9UL54).
T3 sequence (whole entry): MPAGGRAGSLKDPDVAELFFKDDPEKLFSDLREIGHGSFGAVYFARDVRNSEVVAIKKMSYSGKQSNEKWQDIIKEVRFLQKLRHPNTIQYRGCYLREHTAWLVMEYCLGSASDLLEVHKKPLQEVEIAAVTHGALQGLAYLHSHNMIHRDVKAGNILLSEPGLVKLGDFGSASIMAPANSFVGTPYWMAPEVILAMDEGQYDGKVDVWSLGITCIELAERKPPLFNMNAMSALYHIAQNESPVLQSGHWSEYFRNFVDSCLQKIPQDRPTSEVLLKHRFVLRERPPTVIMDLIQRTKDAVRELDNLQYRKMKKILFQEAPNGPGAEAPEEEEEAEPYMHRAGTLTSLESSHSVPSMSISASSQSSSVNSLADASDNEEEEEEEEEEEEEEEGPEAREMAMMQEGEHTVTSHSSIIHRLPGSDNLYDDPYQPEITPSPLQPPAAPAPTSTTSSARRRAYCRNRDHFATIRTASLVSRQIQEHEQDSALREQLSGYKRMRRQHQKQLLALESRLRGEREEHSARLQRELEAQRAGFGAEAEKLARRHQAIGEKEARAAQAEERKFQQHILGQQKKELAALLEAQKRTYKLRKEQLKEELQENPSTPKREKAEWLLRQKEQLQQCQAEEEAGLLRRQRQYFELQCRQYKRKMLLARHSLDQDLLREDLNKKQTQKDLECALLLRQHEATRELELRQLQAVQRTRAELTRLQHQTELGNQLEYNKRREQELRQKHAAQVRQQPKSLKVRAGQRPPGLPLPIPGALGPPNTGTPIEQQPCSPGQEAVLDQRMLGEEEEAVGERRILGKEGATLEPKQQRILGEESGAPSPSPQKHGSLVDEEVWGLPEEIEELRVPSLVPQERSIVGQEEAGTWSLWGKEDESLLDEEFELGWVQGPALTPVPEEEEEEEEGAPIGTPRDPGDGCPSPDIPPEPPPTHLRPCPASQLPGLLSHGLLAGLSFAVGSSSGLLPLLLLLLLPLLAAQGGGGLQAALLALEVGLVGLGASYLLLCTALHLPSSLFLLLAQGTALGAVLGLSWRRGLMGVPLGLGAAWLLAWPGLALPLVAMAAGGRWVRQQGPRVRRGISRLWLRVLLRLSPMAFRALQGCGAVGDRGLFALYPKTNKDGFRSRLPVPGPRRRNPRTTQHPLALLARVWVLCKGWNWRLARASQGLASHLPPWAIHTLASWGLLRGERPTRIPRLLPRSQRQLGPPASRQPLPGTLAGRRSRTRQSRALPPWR
Particulars: at 1 µM.

Test [7] has as its target T3, Serine/threonine-protein kinase TAO2 (Homo sapiens). The note with it: at 10 µM.
In test [8] the target is T4, Serine/threonine-protein kinase TAO3 (Homo sapiens) (UniProt Q9H2K8).
T4 sequence (whole entry): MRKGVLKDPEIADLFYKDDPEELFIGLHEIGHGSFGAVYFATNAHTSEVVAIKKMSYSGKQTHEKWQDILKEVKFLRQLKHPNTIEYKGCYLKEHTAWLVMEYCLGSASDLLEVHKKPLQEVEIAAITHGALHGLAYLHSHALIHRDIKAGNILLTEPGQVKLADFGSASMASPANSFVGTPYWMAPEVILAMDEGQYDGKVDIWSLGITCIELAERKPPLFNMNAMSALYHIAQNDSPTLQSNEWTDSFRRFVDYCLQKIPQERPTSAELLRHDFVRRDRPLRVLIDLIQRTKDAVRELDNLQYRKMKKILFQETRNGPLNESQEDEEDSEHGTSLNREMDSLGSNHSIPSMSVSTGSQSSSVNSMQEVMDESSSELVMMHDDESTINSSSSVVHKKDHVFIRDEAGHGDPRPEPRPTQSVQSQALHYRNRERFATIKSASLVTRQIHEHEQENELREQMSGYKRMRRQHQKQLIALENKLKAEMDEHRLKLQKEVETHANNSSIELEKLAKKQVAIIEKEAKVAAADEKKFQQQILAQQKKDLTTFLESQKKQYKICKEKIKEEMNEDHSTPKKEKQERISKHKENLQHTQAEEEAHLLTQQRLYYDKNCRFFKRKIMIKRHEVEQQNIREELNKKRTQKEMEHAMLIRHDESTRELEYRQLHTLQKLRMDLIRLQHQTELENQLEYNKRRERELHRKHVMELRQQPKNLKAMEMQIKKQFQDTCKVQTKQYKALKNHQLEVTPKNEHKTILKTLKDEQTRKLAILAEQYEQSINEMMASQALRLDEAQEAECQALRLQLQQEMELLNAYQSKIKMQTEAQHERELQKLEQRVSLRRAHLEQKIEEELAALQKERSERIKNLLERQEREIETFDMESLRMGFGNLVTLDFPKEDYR
The note with it: at 1 µM.

Test [9] has as its target T4, Serine/threonine-protein kinase TAO3 (Homo sapiens). The note with it: at 10 µM.

SMILES strings stand for the structures.

As for `Nc1nc(Nc2ccc(S(N)(=O)=O)cc2)nn1C(=S)Nc1c(F)cccc1F`, the residual activity in test [1] is 3%; in test [2], 9%; in test [3], 2%; in test [4], 0%; in test [5] it was 1%; in test [6], 2%. For the same compound, the residual activity worked out at 3% in test [7], 0% in test [8] and 2% in test [9].
